Among the data in paper PMC7862700, “An all-to-all approach to the identification of sequence-specific readers for epigenetic DNA modifications on cytosine” are binding signal values, retold here.

Test in all cases: DAPPL (digital affinity profiling via proximity ligation, sequencing); 10 mM Tris-HCl pH 7.5, 50 mM NaCl, 1 mM DTT, 4% glycerol, room temperature, 30 min; GST-TFs on glutathione beads, 16-mer random dsDNA library, 0.1% formaldehyde crosslink after washing; high values mean tight binding
In one assay the target is T1, FLI1 (Homo sapiens, UniProt Q01543 1-452).
T1 sequence: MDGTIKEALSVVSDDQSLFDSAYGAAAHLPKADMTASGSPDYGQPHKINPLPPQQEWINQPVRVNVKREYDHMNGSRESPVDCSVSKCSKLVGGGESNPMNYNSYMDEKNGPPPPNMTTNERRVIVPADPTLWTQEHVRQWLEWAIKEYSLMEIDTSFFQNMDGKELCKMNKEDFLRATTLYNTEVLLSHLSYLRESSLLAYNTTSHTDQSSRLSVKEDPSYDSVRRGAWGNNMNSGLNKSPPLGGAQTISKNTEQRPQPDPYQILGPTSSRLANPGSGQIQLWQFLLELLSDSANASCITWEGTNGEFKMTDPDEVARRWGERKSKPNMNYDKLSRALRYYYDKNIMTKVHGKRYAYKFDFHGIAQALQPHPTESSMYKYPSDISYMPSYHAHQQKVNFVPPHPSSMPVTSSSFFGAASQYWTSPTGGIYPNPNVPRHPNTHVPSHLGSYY
Particulars: protein: recombinant; tags: N-terminal GST; dsDNA, one strand shown. In a few lines: (§1)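 In yeast, human transcription factors were expressed with a GST fusion, then pulled down on glutathione beads and given DNA barcodes. Pooled with a tag-only sample, they were exposed to 200 nmole of a 16-mer random double-stranded DNA library (Tris/NaCl/DTT/glycerol buffer, room temperature, 30 min), washed, crosslinked with 0.1% formaldehyde, proximity-ligated using BsaI/T4 ligase for 1 h at 37 °C, PCR-amplified and read on an Illumina NextSeq500. Each hexamer's frequency of reads for a factor, divided by the matching frequency for the tag-only sample, gives the binding signal.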

In another assay the target is T2, ELK1 (Homo sapiens, UniProt P19419 1-428).
T2 sequence: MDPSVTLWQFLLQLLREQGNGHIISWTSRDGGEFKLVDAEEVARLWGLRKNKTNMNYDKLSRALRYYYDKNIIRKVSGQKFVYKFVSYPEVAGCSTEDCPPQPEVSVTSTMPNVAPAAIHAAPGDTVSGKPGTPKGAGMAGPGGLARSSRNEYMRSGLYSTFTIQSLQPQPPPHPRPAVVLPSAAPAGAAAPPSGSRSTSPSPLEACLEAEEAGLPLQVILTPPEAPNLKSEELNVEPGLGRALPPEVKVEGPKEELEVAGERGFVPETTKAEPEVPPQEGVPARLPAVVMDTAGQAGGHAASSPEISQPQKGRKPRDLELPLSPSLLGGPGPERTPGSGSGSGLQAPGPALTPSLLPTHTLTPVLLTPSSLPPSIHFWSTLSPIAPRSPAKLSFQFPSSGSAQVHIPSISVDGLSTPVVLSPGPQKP
To be noted: protein: recombinant; tags: N-terminal GST; dsDNA, one strand shown. In a few lines:
as §1

Another assay addresses T3, GABPA (Homo sapiens, UniProt Q06546 1-454).
T3 sequence: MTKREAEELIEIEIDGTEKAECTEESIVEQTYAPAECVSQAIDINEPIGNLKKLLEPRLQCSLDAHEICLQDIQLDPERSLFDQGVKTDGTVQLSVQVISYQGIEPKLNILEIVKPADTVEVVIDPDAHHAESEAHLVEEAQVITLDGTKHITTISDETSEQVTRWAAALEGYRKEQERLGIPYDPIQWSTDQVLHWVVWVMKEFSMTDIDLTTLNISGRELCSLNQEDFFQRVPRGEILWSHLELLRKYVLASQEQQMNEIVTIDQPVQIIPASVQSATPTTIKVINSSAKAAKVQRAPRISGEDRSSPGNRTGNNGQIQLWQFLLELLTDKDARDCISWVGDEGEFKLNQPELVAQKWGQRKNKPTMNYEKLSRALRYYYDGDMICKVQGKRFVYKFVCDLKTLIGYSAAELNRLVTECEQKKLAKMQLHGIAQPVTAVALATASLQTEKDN
To be noted: protein: recombinant; tags: N-terminal GST; dsDNA, one strand shown. In a few lines: as §1

A further assay addresses T4, ERG (Homo sapiens, UniProt P11308 1-479).
T4 sequence: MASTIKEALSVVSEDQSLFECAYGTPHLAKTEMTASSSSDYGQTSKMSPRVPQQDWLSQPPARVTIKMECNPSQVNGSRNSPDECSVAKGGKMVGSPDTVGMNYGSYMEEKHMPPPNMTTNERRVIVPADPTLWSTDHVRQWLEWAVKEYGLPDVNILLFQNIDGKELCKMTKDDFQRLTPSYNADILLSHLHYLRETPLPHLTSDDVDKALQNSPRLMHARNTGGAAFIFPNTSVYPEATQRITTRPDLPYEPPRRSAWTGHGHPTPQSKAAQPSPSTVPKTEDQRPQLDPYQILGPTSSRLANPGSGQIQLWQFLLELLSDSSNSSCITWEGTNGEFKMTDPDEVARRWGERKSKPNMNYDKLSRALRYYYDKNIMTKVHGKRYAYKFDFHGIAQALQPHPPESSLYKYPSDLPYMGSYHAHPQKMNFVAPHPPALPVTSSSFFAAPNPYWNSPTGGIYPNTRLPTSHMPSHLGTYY
To be noted: protein: recombinant; tags: N-terminal GST; dsDNA, one strand shown. A digest of the protocol: as §1

Another assay has as its target ELF1 (Homo sapiens, UniProt P32519 1-619). To be noted: protein: recombinant; tags: N-terminal GST; dsDNA, one strand shown. A digest of the protocol:
as §1

The target of another assay is T5, EHF (Homo sapiens, UniProt Q9NZC4 1-300).
T5 sequence: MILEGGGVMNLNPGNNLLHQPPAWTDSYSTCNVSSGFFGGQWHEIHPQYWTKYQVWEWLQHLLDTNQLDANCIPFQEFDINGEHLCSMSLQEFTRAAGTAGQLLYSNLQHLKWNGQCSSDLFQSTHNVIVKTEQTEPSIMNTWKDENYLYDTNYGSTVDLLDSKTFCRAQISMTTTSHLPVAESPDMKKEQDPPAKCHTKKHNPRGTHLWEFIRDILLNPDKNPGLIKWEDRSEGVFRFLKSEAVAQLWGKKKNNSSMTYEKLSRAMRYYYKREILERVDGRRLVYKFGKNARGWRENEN
To be noted: protein: recombinant; tags: N-terminal GST; dsDNA, one strand shown. In a few lines: as §1

For the next assay, the target named is SPI1 (Homo sapiens, UniProt P17947 1-270). Particulars: protein: recombinant; tags: N-terminal GST; dsDNA, one strand shown. In a few lines: as §1
Another assay addresses SPIB (Homo sapiens, UniProt Q01892 1-262). To be noted: protein: recombinant; tags: N-terminal GST; dsDNA, one strand shown. A digest of the protocol: as §1
A further assay concerns the target T6, ELK3 (Homo sapiens, UniProt P41970 1-407).
T6 sequence: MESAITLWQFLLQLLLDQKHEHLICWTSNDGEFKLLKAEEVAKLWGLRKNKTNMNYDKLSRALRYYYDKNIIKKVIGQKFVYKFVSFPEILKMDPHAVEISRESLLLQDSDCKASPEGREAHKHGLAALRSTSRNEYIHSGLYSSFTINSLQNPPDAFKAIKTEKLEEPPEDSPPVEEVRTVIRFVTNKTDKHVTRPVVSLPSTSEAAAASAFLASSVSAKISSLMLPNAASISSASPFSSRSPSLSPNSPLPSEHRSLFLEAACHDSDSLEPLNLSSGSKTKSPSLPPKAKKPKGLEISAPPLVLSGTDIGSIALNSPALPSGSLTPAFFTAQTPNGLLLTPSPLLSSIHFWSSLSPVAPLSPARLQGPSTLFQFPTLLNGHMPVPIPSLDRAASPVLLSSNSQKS
Particulars: protein: recombinant; tags: N-terminal GST; dsDNA, one strand shown. A digest of the protocol:
as §1

In the next assay the target is T7, FEV (Homo sapiens, UniProt Q99581 1-238).
T7 sequence: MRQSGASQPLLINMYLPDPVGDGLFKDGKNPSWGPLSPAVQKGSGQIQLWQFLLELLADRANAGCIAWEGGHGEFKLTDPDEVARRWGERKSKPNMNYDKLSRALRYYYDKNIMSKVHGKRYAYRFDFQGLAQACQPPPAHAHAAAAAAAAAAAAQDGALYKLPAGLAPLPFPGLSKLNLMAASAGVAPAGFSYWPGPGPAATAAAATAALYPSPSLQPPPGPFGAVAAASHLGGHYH
To be noted: protein: recombinant; tags: N-terminal GST; dsDNA, one strand shown. In a few lines: as §1

A further assay deals with ETV5 (Homo sapiens, UniProt P41161 1-510). Particulars: protein: recombinant; tags: N-terminal GST; dsDNA, one strand shown. In a few lines: as §1
The target of another assay is HSF1 (Homo sapiens, UniProt Q00613 1-529). To be noted: protein: recombinant; tags: N-terminal GST; chain copies: 3; dsDNA, one strand shown. A digest of the protocol:
as §1

A further assay has as its target T8, SPIC (Homo sapiens, UniProt Q8N5J4 1-248).
T8 sequence: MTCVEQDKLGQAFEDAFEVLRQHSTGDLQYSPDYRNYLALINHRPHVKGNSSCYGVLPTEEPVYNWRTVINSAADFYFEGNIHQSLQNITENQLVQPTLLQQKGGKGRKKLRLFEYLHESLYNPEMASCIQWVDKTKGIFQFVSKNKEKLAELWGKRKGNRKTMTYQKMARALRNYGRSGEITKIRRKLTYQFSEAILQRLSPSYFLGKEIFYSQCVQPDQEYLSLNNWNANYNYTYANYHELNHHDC
To be noted: protein: recombinant; tags: N-terminal GST; dsDNA, one strand shown. A digest of the protocol:
as §1

The target in the next assay is ELF4 (Homo sapiens, UniProt Q99607 1-663). Particulars: protein: recombinant; tags: N-terminal GST; dsDNA, one strand shown. In a few lines:
as §1

A further assay has as its target T9, ELK4 (Homo sapiens, UniProt P28324-2 1-405).
T9 sequence: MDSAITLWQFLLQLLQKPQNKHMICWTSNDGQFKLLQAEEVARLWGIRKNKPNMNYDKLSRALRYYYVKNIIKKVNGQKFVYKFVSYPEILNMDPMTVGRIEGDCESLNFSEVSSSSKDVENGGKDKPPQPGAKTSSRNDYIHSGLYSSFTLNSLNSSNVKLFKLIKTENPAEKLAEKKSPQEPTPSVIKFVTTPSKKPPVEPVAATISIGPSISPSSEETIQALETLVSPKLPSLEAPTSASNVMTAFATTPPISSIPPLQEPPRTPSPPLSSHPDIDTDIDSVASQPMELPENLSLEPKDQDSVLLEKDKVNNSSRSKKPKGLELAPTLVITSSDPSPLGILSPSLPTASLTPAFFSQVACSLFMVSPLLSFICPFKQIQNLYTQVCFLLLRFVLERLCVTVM
Particulars: protein: recombinant; tags: N-terminal GST; dsDNA, one strand shown. In a few lines: as §1

The next assay deals with T10, ETV2 (Homo sapiens, UniProt O00321 1-342).
T10 sequence: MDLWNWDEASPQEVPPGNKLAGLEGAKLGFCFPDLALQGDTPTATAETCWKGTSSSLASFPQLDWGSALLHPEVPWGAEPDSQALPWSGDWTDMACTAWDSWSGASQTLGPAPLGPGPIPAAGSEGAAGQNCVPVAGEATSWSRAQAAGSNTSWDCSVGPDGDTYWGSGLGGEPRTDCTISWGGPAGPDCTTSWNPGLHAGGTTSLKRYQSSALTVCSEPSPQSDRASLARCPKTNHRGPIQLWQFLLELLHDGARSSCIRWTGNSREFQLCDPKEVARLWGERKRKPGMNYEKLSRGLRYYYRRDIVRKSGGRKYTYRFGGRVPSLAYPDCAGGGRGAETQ
To be noted: protein: recombinant; tags: N-terminal GST; dsDNA, one strand shown. In a few lines: as §1

The target of the next assay is T11, ELF3 (Homo sapiens, UniProt P78545 1-371).
T11 sequence: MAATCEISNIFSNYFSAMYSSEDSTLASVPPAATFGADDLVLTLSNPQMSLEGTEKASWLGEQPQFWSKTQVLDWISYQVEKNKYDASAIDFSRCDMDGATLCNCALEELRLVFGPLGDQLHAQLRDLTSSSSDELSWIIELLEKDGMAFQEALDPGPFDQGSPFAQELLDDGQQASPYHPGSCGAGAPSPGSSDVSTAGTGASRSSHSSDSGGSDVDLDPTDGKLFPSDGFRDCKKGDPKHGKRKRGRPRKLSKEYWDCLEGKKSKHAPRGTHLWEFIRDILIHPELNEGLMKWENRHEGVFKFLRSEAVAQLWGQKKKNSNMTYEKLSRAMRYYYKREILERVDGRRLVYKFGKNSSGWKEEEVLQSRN
Particulars: protein: recombinant; tags: N-terminal GST; dsDNA, one strand shown. A digest of the protocol: as §1

Another assay deals with CRX (Homo sapiens, UniProt O43186 1-299). To be noted: protein: recombinant; tags: N-terminal GST; dsDNA, one strand shown. In a few lines:
as §1

For another assay, the target named is ETV1 (Homo sapiens, UniProt P50549 1-477). To be noted: protein: recombinant; tags: N-terminal GST; dsDNA, one strand shown. A digest of the protocol:
as §1

SPIB, sequence (Q01892 whole entry): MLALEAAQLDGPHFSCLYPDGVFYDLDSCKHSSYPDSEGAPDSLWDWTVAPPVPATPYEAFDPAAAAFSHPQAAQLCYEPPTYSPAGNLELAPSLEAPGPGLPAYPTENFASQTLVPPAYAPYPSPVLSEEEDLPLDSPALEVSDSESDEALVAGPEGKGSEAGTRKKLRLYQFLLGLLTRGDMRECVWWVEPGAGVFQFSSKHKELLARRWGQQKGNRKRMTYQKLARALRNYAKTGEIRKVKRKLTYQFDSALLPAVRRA
ELF4, sequence (Q99607 whole entry): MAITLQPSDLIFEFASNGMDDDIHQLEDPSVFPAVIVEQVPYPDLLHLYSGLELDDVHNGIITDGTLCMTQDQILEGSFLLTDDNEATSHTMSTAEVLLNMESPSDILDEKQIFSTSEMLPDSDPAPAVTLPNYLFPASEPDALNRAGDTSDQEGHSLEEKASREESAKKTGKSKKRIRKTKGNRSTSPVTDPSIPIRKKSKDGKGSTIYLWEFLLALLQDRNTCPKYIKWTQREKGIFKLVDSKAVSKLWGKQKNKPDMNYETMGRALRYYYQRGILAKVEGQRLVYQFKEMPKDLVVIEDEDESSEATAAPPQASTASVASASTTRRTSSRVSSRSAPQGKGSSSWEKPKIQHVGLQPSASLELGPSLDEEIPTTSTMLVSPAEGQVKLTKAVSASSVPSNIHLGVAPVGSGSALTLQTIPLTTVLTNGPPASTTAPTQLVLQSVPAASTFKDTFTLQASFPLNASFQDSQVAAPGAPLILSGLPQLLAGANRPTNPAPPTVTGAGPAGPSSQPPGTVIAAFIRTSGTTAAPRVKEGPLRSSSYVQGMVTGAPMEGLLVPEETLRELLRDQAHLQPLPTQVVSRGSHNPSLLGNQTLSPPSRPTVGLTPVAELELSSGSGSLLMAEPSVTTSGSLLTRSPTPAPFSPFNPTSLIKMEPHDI
ETV1, sequence (P50549 whole entry): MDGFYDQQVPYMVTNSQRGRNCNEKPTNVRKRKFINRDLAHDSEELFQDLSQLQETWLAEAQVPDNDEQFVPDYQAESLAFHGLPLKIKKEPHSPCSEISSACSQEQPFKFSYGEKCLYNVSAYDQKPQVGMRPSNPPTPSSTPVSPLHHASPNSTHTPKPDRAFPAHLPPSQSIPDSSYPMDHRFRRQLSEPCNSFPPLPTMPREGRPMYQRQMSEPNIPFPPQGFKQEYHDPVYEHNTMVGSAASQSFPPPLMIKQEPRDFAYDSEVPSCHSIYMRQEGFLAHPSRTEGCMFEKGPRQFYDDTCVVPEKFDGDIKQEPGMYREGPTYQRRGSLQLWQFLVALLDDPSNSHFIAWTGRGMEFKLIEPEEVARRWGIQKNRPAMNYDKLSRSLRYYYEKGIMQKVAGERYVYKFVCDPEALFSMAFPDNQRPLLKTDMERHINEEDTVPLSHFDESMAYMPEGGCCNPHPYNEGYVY
ELF1, sequence (P32519 whole entry): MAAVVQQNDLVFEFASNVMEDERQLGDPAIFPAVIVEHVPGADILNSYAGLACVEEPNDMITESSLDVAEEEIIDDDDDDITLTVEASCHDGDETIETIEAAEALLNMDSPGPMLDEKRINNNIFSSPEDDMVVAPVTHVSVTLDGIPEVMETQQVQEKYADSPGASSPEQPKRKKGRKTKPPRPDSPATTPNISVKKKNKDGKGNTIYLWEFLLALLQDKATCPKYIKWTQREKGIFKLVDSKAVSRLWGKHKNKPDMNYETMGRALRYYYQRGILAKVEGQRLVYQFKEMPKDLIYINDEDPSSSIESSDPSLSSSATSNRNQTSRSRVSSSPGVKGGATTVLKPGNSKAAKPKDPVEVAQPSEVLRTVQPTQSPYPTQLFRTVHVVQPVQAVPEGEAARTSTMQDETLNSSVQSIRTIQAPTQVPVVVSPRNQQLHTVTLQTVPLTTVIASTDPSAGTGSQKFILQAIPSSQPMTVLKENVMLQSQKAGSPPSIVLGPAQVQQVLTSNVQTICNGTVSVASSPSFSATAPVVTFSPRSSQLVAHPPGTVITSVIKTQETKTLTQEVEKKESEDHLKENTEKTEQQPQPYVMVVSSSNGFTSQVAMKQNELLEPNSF
ETV5, sequence (P41161 whole entry): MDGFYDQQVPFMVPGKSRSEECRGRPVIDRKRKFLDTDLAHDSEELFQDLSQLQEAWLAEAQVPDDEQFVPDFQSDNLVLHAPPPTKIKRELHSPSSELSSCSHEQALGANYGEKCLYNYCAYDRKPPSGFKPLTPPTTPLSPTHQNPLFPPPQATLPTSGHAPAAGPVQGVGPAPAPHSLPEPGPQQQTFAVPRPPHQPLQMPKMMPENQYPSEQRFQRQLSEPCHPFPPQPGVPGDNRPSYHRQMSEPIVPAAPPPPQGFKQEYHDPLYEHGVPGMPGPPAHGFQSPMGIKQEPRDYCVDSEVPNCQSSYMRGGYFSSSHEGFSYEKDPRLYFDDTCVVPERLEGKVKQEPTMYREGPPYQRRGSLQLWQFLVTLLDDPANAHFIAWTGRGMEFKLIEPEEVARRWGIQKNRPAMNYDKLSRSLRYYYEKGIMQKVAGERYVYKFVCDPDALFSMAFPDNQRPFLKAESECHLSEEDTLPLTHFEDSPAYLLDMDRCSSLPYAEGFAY
CRX, sequence (O43186 whole entry): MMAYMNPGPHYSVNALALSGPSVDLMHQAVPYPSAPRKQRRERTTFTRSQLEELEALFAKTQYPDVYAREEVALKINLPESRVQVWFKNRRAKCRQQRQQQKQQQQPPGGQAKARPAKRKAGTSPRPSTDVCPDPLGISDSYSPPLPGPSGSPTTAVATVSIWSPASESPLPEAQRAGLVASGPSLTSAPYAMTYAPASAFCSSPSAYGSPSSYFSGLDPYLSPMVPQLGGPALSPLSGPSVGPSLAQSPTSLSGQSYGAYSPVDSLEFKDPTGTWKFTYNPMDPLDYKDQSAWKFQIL
HSF1, sequence (Q00613 whole entry): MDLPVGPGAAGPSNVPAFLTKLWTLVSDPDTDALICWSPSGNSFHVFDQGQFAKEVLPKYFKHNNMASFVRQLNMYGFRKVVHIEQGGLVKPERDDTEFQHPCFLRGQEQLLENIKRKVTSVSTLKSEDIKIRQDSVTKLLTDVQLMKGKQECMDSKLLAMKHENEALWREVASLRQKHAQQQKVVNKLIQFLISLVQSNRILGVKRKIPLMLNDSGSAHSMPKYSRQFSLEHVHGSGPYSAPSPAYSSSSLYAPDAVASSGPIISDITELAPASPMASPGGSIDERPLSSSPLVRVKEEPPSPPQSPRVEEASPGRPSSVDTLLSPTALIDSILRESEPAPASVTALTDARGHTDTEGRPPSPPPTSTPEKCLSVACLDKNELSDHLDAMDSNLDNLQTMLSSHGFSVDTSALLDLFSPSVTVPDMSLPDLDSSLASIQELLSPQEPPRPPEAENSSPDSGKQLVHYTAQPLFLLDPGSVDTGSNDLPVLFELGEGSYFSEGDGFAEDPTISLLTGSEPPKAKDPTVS

With AAGTAG, the binding signal with FLI1 is 1.12 fold enrichment (6-mer frequency, TF over GST control); in the assay with ELK1 it was 1.21 fold enrichment (6-mer frequency, TF over GST control); with GABPA it was 1.2 fold enrichment (6-mer frequency, TF over GST control); with ERG, 1.24 fold enrichment (6-mer frequency, TF over GST control); in the assay with ELF1 it was 1.15 fold enrichment (6-mer frequency, TF over GST control); with EHF, 1.23 fold enrichment (6-mer frequency, TF over GST control). For the same sequence, the binding signal in the assay with SPI1 was 1.35 fold enrichment (6-mer frequency, TF over GST control); with SPIB it was 1.13 fold enrichment (6-mer frequency, TF over GST control); with ELK3, 1.26 fold enrichment (6-mer frequency, TF over GST control); in the assay with FEV, 1.21 fold enrichment (6-mer frequency, TF over GST control); in the assay with ETV5, 1.25 fold enrichment (6-mer frequency, TF over GST control); with HSF1, 1.11 fold enrichment (6-mer frequency, TF over GST control). Besides, the binding signal in the assay with SPIC is 1.3 fold enrichment (6-mer frequency, TF over GST control); with ELF4, 1.18 fold enrichment (6-mer frequency, TF over GST control); with ELK4 it was 1.06 fold enrichment (6-mer frequency, TF over GST control); in the assay with ETV2 it was 1.18 fold enrichment (6-mer frequency, TF over GST control); with ELF3, 1.31 fold enrichment (6-mer frequency, TF over GST control); in the assay with CRX it was 1.2 fold enrichment (6-mer frequency, TF over GST control). The binding signal with ETV1 was 1.28 fold enrichment (6-mer frequency, TF over GST control).
